# The full list was thinned out, with the strongest signals kept by preference.
# What was measured:
# Experiment in all cases: glycan array binding signal (z-score within array); higher = stronger binding
# Conditions in all cases: glycan notation: IUPAC condensed, linker removed
# [1] = target: Fuc(a1-2)Gal(b1-3)[Fuc(a1-4)]GlcNAc
# Method in brief: (§1)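 The binding signal is a Z-score computed within each array. Data were drawn from 3228 arrays in the Consortium for Functional Glycomics database, restricted to those with a known protein sequence. Scores were averaged over arrays of the same protein sequence at different concentrations or buffers, and over linkers, and negative values can be taken as non-binding.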
# [2] = target: Fuc(a1-2)Gal(b1-4)[Fuc(a1-3)]GlcNAc(b1-2)Man(a1-3)[Fuc(a1-2)Gal(b1-4)[Fuc(a1-3)]GlcNAc(b1-2)Man(a1-6)]Man(b1-4)GlcNAc(b1-4)GlcNAc
# Method in brief: as §1
# [3] = target: Fuc(a1-2)[GalNAc(a1-3)]Gal(b1-4)GlcNAc(b1-2)Man(a1-3)[Fuc(a1-2)[GalNAc(a1-3)]Gal(b1-4)GlcNAc(b1-2)Man(a1-6)]Man(b1-4)GlcNAc(b1-4)GlcNAc
# Method in brief: as §1
# [4] = target: Fuc(a1-3)[Gal(b1-4)]GlcNAc
# Method in brief: as §1
# [5] = target: Fuc(a1-3)[Gal(b1-4)]GlcNAc(b1-4)Gal(b1-4)[Fuc(a1-3)]GlcNAc
# Method in brief: as §1
# [6] = target: Gal(b1-3)[Fuc(a1-4)]GlcNAc(b1-2)Man(a1-3)[Gal(b1-3)[Fuc(a1-4)]GlcNAc(b1-2)Man(a1-6)]Man(b1-4)GlcNAc(b1-4)GlcNAc
# Method in brief: as §1
# [7] = target: Gal(b1-4)GlcNAc(b1-2)Man(a1-3)[GlcNAc(b1-2)Man(a1-6)]Man(b1-4)GlcNAc(b1-4)GlcNAc
# Method in brief: as §1
# [8] = target: Gal(b1-4)GlcNAc(b1-3)GalNAc
# Method in brief: as §1
# [9] = target: Gal(b1-4)GlcNAc(b1-3)[GlcNAc(b1-6)]Gal(b1-4)GlcNAc
# Method in brief: as §1
# [10] = target: Gal3S(b1-3)[Fuc(a1-4)]GlcNAc
# Method in brief: as §1
# [11] = target: Gal3S(b1-4)[Fuc(a1-3)]Glc6S
# Method in brief: as §1
# GalNAc(a1-3)Gal = target: GalNAc(a1-3)Gal
# Method in brief: as §1
# [12] = target: GalNAc(b1-3)Gal(a1-6)Gal(b1-4)Glc
# Method in brief: as §1
# Glc(b1-6)Glc = target: Glc(b1-6)Glc
# Method in brief: as §1
# [13] = target: GlcNAc(a1-4)Gal(b1-4)GlcNAc(b1-3)Gal(b1-4)GlcNAc(b1-3)Gal(b1-4)GlcNAc
# Method in brief: as §1
# [14] = target: GlcNAc(a1-4)Gal(b1-4)GlcNAc(b1-3)Gal(b1-4)[Fuc(a1-3)]GlcNAc(b1-3)Gal(b1-4)[Fuc(a1-3)]GlcNAc
# Method in brief: as §1
# [15] = target: GlcNAc(b1-2)Gal(b1-3)GalNAc
# Method in brief: as §1
# [16] = target: GlcNAc(b1-2)Man(a1-3)[GlcNAc(b1-2)Man(a1-6)]Man(b1-4)GlcNAc(b1-4)[Fuc(a1-6)]GlcNAc
# Method in brief: as §1
# GlcNAc(b1-3)Gal = target: GlcNAc(b1-3)Gal
# Method in brief: as §1
# [17] = target: GlcNAc(b1-3)Gal(b1-3)GalNAc
# Method in brief: as §1
# [18] = target: Neu5Ac(a2-3)Gal(b1-3)[Neu5Ac(a2-6)]GalNAc
# Method in brief: as §1
# [19] = target: Neu5Ac(a2-3)Gal(b1-4)GlcNAc(b1-3)Gal(b1-4)[Fuc(a1-3)]GlcNAc
# Method in brief: as §1
# [20] = target: Neu5Ac(a2-3)Gal(b1-4)[Fuc(a1-3)]GlcNAc(b1-3)GalNAc
# Method in brief: as §1
# [21] = target: Neu5Ac(a2-3)Gal(b1-4)[Fuc(a1-3)]GlcNAc(b1-6)[Gal(b1-3)]GalNAc
# Method in brief: as §1
# [22] = target: Neu5Ac(a2-3)Gal6S(b1-4)GlcNAc
# Method in brief: as §1
# [23] = target: Neu5Ac(a2-6)Gal(b1-4)GlcNAc(b1-2)Man(a1-3)[GlcNAc(b1-2)Man(b1-4)GlcNAc(b1-2)Man(a1-6)]Man(b1-4)GlcNAc(b1-4)GlcNAc
# Method in brief: as §1
# [24] = target: Neu5Ac(a2-6)GlcNAc(b1-4)GlcNAc(b1-4)GlcNAc
# Method in brief: as §1
# [25] = target: Neu5Ac9Ac(a2-3)Gal(b1-4)GlcNAc
# Method in brief: as §1
# [26] = target: Neu5Gc(a2-3)Gal(b1-4)GlcNAc
# Method in brief: as §1
binder,measurement,setting,value
"BSR4 (Toxoplasma gondii), Q95NL6 (protein) MVMMGSMQQRRGGLRSNARQLLAVCMSGVVFFSSGQAVADNLLEGLLHRTLQQQVEVTSRLTVAGSDAKCDFFTPATQDSPPVSGSLTLSKGRMTATFECSATQALSISTIPTNIEQNVCDPKKTTNGTVCQFGANGSAGTEVTLKDLLETDRIVNWKVNEQREESNKSQKWSLELHNEDLPLTDKAFVVGCQATSAARGTESGKTAACKLTVNVEARASSLAENNVVTCAYGKGSNPNPVEVEMSTEKNTLTINCGSDGSLQPTTYAEEYCVADSKDVNRCSTTRFVEIFPKFLKSWWVTETQKRTSATLTIPQTDLPEADQQFLVGCVPKKTAPEDPKKDKESGTETGAPTSCTVLVTVKAASSASHASPTVQILAAASSAAA",glycan array binding signal (z-score),[1],0.187
same,glycan array binding signal (z-score),[2],1.41
same,glycan array binding signal (z-score),[3],-0.071
same,glycan array binding signal (z-score),[4],0.23
same,glycan array binding signal (z-score),[5],1.44
same,glycan array binding signal (z-score),[6],1.39
same,glycan array binding signal (z-score),[7],-0.349
same,glycan array binding signal (z-score),[8],0.454
same,glycan array binding signal (z-score),[9],0.261
same,glycan array binding signal (z-score),[10],5.04
same,glycan array binding signal (z-score),[11],0.993
same,glycan array binding signal (z-score),GalNAc(a1-3)Gal,-0.538
same,glycan array binding signal (z-score),[12],-0.617
same,glycan array binding signal (z-score),Glc(b1-6)Glc,-0.765
same,glycan array binding signal (z-score),[13],-0.25
same,glycan array binding signal (z-score),[14],1.8
same,glycan array binding signal (z-score),[15],0.324
same,glycan array binding signal (z-score),[16],7.79
same,glycan array binding signal (z-score),GlcNAc(b1-3)Gal,-0.636
same,glycan array binding signal (z-score),[17],1.23
same,glycan array binding signal (z-score),[18],0.026
same,glycan array binding signal (z-score),[19],0.289
same,glycan array binding signal (z-score),[20],3.61
same,glycan array binding signal (z-score),[21],1.73
same,glycan array binding signal (z-score),[22],-0.227
same,glycan array binding signal (z-score),[23],-0.667
same,glycan array binding signal (z-score),[24],-0.434
same,glycan array binding signal (z-score),[25],0.407
same,glycan array binding signal (z-score),[26],-0.102

# Source: the supplement of paper PMC8728848
